Most compounds without a hit are left out; they make up all but 11% or so of the library.
G9a inh: qHTS Assay for Inhibitors of Histone Lysine Methyltransferase G9a; Potency, µM (titrated, usually from 102 µM), without a hit: at the top dose activity, negative = inhibition, most hits filed as inhibitors; G9a H3K9 monomethylation, AlphaScreen, 2 h; 8.8% of 350,000 active; Histone-lysine N-methyltransferase EHMT2 (Homo sapiens), Q96KQ7; also: potency is read from the fitted curve at half-maximal effect; % is scaled to controls: 0 for no effect and ±100 for the full control effect; nearly all actives have a fitted effect of over 75% in size
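Methyltransferase reactions run at room temperature for 2 h (20 nM enzyme, 500 nM biotin-H3K9 peptide, 20 uM SAM) after a 15 min compound preincubation; product detected by AlphaScreen beads and anti-H3K9me1 antibody.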
PI5P4Ka inh: qHTS for Inhibitors of phosphatidylinositol 5-phosphate 4-kinase (PI5P4K); Phosphatidylinositol 5-phosphate 4-kinase type-2 alpha (Homo sapiens), P48426; PI5P4Kalpha enzyme, ADP-Glo luminescence, 60 min; active compounds read low; max response, %; 1.2% of 330,000 active; active = max response of -50% or lower; inconclusive = between -30% and -50%; inactive = -30% or higher; also: value at the top dose of about 77 µM; % is scaled to controls: 0 for no effect and ±100 for the full control effect
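ADP-Glo luminescence end-point after a 60 min room-temperature kinase reaction. PI5P4Kalpha and substrate in HEPES pH 7.4 buffer with EGTA, 0.1% CHAPS and 5% DMSO; ATP at 5 microM final.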
BAZ2B inh: qHTS Assay for Inhibitors of BAZ2B; AlphaScreen BAZ2B-H3K14Ac peptide displacement; Potency, µM (highest dose often 114 µM), for inactives: at the top dose activity change, negative = inhibition, hits mostly inhibitors; 4.4% of 360,000 active; also: potency is read from the fitted curve at half-maximal effect; % is scaled to controls: 0 for no effect and ±100 for the full control effect; nearly all actives have a fitted effect of over 60% in size
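AlphaScreen displacement: compounds (up to 110uM) incubated 30 min at room temperature with a preformed 50 nM BAZ2B/50 nM biotinylated H3K14Ac peptide complex in PBS pH 7.4 with Tween-20. Donor and acceptor beads at 10 ug/mL final added, 20 min light-protected before reading.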
HP1b binding inh: HTS for Inhibitors of HP1-beta Chromodomain Interactions with Methylated Histone Tails. AlphaScreen HP1-beta / biotin-H3K9me3 peptide binding. Potency, µM (highest dose often 114 µM), inactives show top-dose activity change, negative = inhibition, usual class: inhibitors. 0.56% of 390,000 active; also: potency is read from the fitted curve at half-maximal effect; nearly all actives have a fitted effect of over 70% in size
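Compound inhibition of the preformed complex between 50 nM HP1-beta and 50 nM biotinylated H3K9me3 peptide was read by AlphaScreen. Buffer was PBS pH 7.4 with 0.01% Tween-20. Incubations ran 30 min at room temperature, with 10 ug/mL donor/acceptor beads.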
JMJD2A Tudor inh: qHTS Assay for Inhibitors of JMJD2A-Tudor Domain. Lysine-specific demethylase 4A (Homo sapiens), O75164. AlphaScreen JMJD2A-Tudor / H3K4me3 peptide binding. Potency, µM (doses to about 114 µM), for inactives: top-dose activity change, negative = inhibition, usual class: inhibitors. 4.4% of 390,000 active; also: potency is read from the fitted curve at half-maximal effect; % is scaled to controls: 0 for no effect and ±100 for the full control effect; nearly all actives have a fitted effect of over 50% in size
L3MBTL1 inh: qHTS Assay for the Inhibitors of L3MBTL1; Lethal(3)malignant brain tumor-like protein 1 (Homo sapiens), Q9Y468; AlphaScreen L3MBTL1–H3K9me1 peptide binding; Potency, µM (titrated, usually from 57.1 µM), without a hit: at the highest dose activity, negative = inhibition, most hits filed as inhibitors; 0.66% of 230,000 active; also: potency is read from the fitted curve at half-maximal effect; % is scaled to controls: 0 for no effect and ±100 for the full control effect; nearly all actives have a fitted effect of over 60% in size
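L3MBTL1 50 nM + b-AHA-H3(1-15)K9me1 75 nM, 30 min RT; compound added, 30 min RT; streptavidin donor/Ni-chelate acceptor beads 10 ug/mL each final, 30 min RT dark; AlphaScreen read.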
The depositor's hits bear a star; ? = inconclusive; . = not tested or not shown; [ ] = another dose, or the depositor's remark. Unless noted, calls follow the shape of the dose curve; as a rule, active = well fitted inhibition curve with a large enough effect; inconclusive = small, poorly fitted or top-dose-only effect; inactive = no such curve, though single readings can be large or run the other way.

SMILES	G9a inh	PI5P4Ka inh	BAZ2B inh	HP1b binding inh	JMJD2A Tudor inh	L3MBTL1 inh
CCOC(=O)c1c(-c2cccs2)csc1NC(=O)CN1CCOCC1	11%[59 µM]	0	-6%	37%	13%	0%
COc1cccc(C(=O)Oc2ccc(/C=N/Nc3ccc(C(=O)O)cc3)cc2OC)c1	.	4	50µM*	-6%	?	-22%
O=C1Nc2ccccc2S/C1=C/NCc1ccccc1Cl	32µM*	1	?	-24%	50µM*	9%
CCC1C(=O)Nc2ccccc2N1C(=O)c1ccc(Cl)nc1 (stereo not given)	31%	0	5%	21%	100µM*	.
CC(=O)C1=C(O)C(=O)N(Cc2ccco2)C1c1ccccc1 (stereo not given)	50µM*	.	?	8%	?	-1%
Cc1ccnc(SCC(=O)N2CCN(C(c3ccccc3)c3ccccc3)CC2)n1	45µM*	-3	-2%	36%	-18%	.
C[C@@H]1[C@H](O)[C@@H](C)/C=C/C=C/C=C/C=C/C=C/C=C/C=C/[C@H](O[C@@H]2O[C@H](C)[C@@H](O)[C@H](N)[C@@H]2O)C[C@@H]2O[C@](O)(C[C@@H](O)C[C@@H](O)[C@H](O)CC[C@@H](O)C[C@@H](O)CC(=O)O[C@H]1C)C[C@H](O)[C@H]2C(=O)O	-1%[59 µM]	.	.	.	.	.
O=C(NNc1c2ccccc2nc2ccccc12)c1ccc(O)cc1O	?	?	20µM*	?	40µM*	?
O=C(NCc1ccccc1Br)c1ccc2c(c1)nc1n2CCOC1	1%[59 µM]	.	7%	27%[57 µM]	-5%	.
COC(=O)c1cc(S(=O)(=O)N2CCCCC2)ccc1N1CCOCC1	50µM*	2	4%	23%	-6%	9%
CCOC(=O)c1c(NC(=O)c2cc(=O)c3c(C)cc(C)cc3o2)sc(C(C)=O)c1C	-1%[59 µM]	.	3%	37%	2%	.
O=C(NC(=S)Nc1cccc(Cl)c1N1CCCCC1)c1ccco1	-44%	.	?	-13%	-32%	-13%
COc1ccc(N2CCN(C(=O)CCCOc3cc(=O)n(C)c4ccccc34)CC2)cc1	79µM*	.	?	-6%	?	-4%
CC(=O)c1cccc(NC(=O)C(Cc2ccccc2)NS(=O)(=O)c2ccc(Br)s2)c1 (stereo not given)	7%[59 µM]	.	2%	38%	-23%	.
Cc1ccc(/C=N/n2cc(-c3ccccc3)[nH]c2=S)s1	?	-13	-26%	31%	?	.
O=C(O)c1ccccc1Nc1ccc([N+](=O)[O-])cc1	?	-20	-30%	41%	-9%	1%
COC(=O)c1nn(-c2ccc(OC)cc2)c(=O)cc1O	-42%	0	-18%	-10%	-19%	7%
COC(=O)N/N=C\c1cccc(OC(=O)c2cccs2)c1	15%[59 µM]	1	-12%	35%	-13%	.
NNc1nc2sc3c(c2c(=O)n1C1CCCCC1)CCN(Cc1ccccc1)C3	50µM*	8	-35%	23%	6%	-26%
COc1ccc(C(=O)Oc2cc(C(=S)N3CCOCC3)ccc2OC)cc1	32µM*	7	-25%	-25%	?	.
COc1cccc(Cn2c(=O)c(-c3cccc(C#N)c3)nc3cnc(Nc4ccccc4)nc32)c1	4%[12.7 µM]	.	.	.	.	.
CCc1c(C)nc2cc(-c3ccc(OC)c(OC)c3)nn2c1NCC1CC1	56µM*	-8	-37%	-9%	?	.
Cc1ccc(NS(=O)(=O)Cc2ccccc2)nc1	28µM*	-7	-14%	32%	1%	-3%
Cc1cc(O)c(C(c2ccc(F)cc2)N2CCN(c3ccccc3)CC2)c(=O)n1Cc1ccco1 (stereo not given)	?	.	-2%	31%[57 µM]	-23%	.
COc1cc(SC)ccc1C(=O)OCC(=O)NC1CCCCC1	-3%	-1	-2%	22%	-17%	15%
CSc1ccccc1NC(=O)c1noc(C)c1[N+](=O)[O-]	35µM*	5	-17%	5%	-23%	.
CCN1C(=O)c2ccccc2S(=O)(=O)c2ccc(C(=O)NCc3ccc(C)cc3)cc21	-1%[59 µM]	.	-9%	22%	-24%	.
Nc1ccc(N=Nc2ccccc2O)c(N)c1	.	-10	.	?	35µM*	.

High-throughput results from PubChem BioAssay.
